Data taken from PubChem BioAssay AID1159580 (chemical genetic matrix, 2015).
Hit rate of the full screen: of about 5,500 compounds, about 2,000 (36%) were called active. Inconclusive results (about 18%) are left out. Rule as the data show it: active = normalized growth mostly below about 0.91 (no sharp cut-off); inconclusive = no clear call, values can overlap the other calls; inactive = mostly above about 0.92. The list shows a part of the results.

Assay: chemical genetic growth profiling, strain panel (AID 1159580);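 also: tested at 20 µM; growth read once vehicle control cultures reached saturation at 30 °C; 1 = growth at the plate median or of vehicle wells; lower values mean less growth of the strain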
Details: growth OD

Measured: normalized growth

O=C(O)COc1cc(Cl)c(Cl)cc1Cl
inactive: S. cerevisiae deletion strains, locus YJR075W, strain HOC1, stronger effect = lower value 1.01 | S. cerevisiae deletion strains, locus YKL009W, strain mrt4, stronger effect = lower value 1.05 | S. cerevisiae deletion strains, locus YKL068W, stronger effect = lower value 1.01 | S. cerevisiae deletion strains, locus YKL085W, strain MDH1 (second series), stronger effect = lower value 1.01 | S. cerevisiae deletion strains, locus YKL085W, strain MDH1, stronger effect = lower value 1.01 | S. cerevisiae deletion strains, locus YKL160W, strain elf1, stronger effect = lower value 1 | S. cerevisiae deletion strains, locus YKL190W, strain CNB1, stronger effect = lower value 0.995 | S. cerevisiae deletion strains, locus YKR001C, strain vps1, stronger effect = lower value 1.04 | S. cerevisiae deletion strains, locus YKR026C, strain gcn3, stronger effect = lower value 1 | S. cerevisiae deletion strains, locus YKR091W, strain srl3, stronger effect = lower value 1 | S. cerevisiae deletion strains, locus YLL001W, strain dnm1, stronger effect = lower value 1.01 | S. cerevisiae deletion strains, locus YLL026W, stronger effect = lower value 0.998 | S. cerevisiae deletion strains, locus YLL041C, strain sdh2, stronger effect = lower value 1 | S. cerevisiae deletion strains, locus YLR027C, strain aat2, stronger effect = lower value 1 | S. cerevisiae deletion strains, locus YLR039C, strain RIC1, stronger effect = lower value 1.06 | S. cerevisiae deletion strains, locus YLR058C, strain SHM2, stronger effect = lower value 1.01 | S. cerevisiae deletion strains, locus YLR102C, strain apc9, stronger effect = lower value 1.02 | S. cerevisiae deletion strains, locus YLR113W, strain HOG1, stronger effect = lower value 0.963 | S. cerevisiae deletion strains, locus YLR221C, strain rsa3, stronger effect = lower value 1 | S. cerevisiae deletion strains, locus YLR258W, strain gsy2, stronger effect = lower value 1.01 | S. cerevisiae deletion strains, locus YLR262C, strain YPT6 (second series), stronger effect = lower value 1.01 | S. cerevisiae deletion strains, locus YLR262C, strain YPT6, stronger effect = lower value 1.07 | S. cerevisiae deletion strains, locus YLR268W, strain sec22, stronger effect = lower value 1.02 | S. cerevisiae deletion strains, locus YLR320W, strain mms22, stronger effect = lower value 0.994 | S. cerevisiae deletion strains, locus YLR330W, strain CHS5, stronger effect = lower value 1.01 | S. cerevisiae deletion strains, locus YLR342W, strain FKS1 (second series), stronger effect = lower value 1.02 | S. cerevisiae deletion strains, locus YLR342W, strain FKS1, stronger effect = lower value 0.999 | S. cerevisiae deletion strains, locus YLR357W, strain rsc2, stronger effect = lower value 0.964 | S. cerevisiae deletion strains, locus YLR370C, strain arc18, stronger effect = lower value 1 | S. cerevisiae deletion strains, locus YLR371W, strain rom2, stronger effect = lower value 1.02 | S. cerevisiae deletion strains, locus YLR384C, strain iki3, stronger effect = lower value 1 | S. cerevisiae deletion strains, locus YLR418C, strain cdc73, stronger effect = lower value 1.04 | S. cerevisiae deletion strains, locus YML016C, strain PPZ1, stronger effect = lower value 1.01 | S. cerevisiae deletion strains, locus YML032C, strain rad52, stronger effect = lower value 1.02 | S. cerevisiae deletion strains, locus YML120C, strain ndi1, stronger effect = lower value 0.999 | S. cerevisiae deletion strains, locus YML124C, strain tub3, stronger effect = lower value 1.02 | S. cerevisiae deletion strains, locus YMR058W, strain fet3, stronger effect = lower value 1 | S. cerevisiae deletion strains, locus YMR078C, strain ctf18, stronger effect = lower value 1.03 | S. cerevisiae deletion strains, locus YMR125W, strain sto1, stronger effect = lower value 0.994 | S. cerevisiae deletion strains, locus YMR129W, stronger effect = lower value 1.01 | S. cerevisiae deletion strains, locus YMR205C, strain PFK2, stronger effect = lower value 0.992 | S. cerevisiae deletion strains, locus YMR223W, strain ubp8, stronger effect = lower value 1.02 | S. cerevisiae deletion strains, locus YMR231W, strain pep5, stronger effect = lower value 1.01 | S. cerevisiae deletion strains, locus YMR263W, strain SAP30, stronger effect = lower value 1.01 | S. cerevisiae deletion strains, locus YMR307W, strain GAS1, stronger effect = lower value 1.02 | S. cerevisiae deletion strains, locus YNL067W, strain RPL9B, stronger effect = lower value 1.01 | S. cerevisiae deletion strains, locus YNL071W, strain lat1, stronger effect = lower value 0.994 | S. cerevisiae deletion strains, locus YNL128W, strain TEP1, stronger effect = lower value 1.02 | S. cerevisiae deletion strains, locus YNL153C, strain GIM3, stronger effect = lower value 1 | S. cerevisiae deletion strains, locus YNL183C, strain NPR1, stronger effect = lower value 0.953 | S. cerevisiae deletion strains, locus YNL209W, strain ssb2, stronger effect = lower value 1 | S. cerevisiae deletion strains, locus YNL233W, strain BNI4, stronger effect = lower value 1.01 | S. cerevisiae deletion strains, locus YNL248C, strain rpa49, stronger effect = lower value 0.992 | S. cerevisiae deletion strains, locus YNL250W, strain rad50, stronger effect = lower value 1.03 | S. cerevisiae deletion strains, locus YNL271C, strain bni1, stronger effect = lower value 1.02 | S. cerevisiae deletion strains, locus YNL298W, strain CLA4, stronger effect = lower value 1.03 | S. cerevisiae deletion strains, locus YNL307C, strain MCK1, stronger effect = lower value 1.03 | S. cerevisiae deletion strains, locus YNL322C, strain KRE1 (second series), stronger effect = lower value 0.992 | S. cerevisiae deletion strains, locus YNL322C, strain KRE1, stronger effect = lower value 1.01 | S. cerevisiae deletion strains, locus YNR049C, strain mso1, stronger effect = lower value 0.988 | S. cerevisiae deletion strains, locus YNR052C, strain pop2, stronger effect = lower value 1.01 | S. cerevisiae deletion strains, locus YOL006C, strain TOP1, stronger effect = lower value 1.06 | S. cerevisiae deletion strains, locus YOL012C, strain htz1 1.75 | S. cerevisiae deletion strains, locus YOL147C, strain pex11, stronger effect = lower value 1.02 | S. cerevisiae deletion strains, locus YOR001W, strain rrp6, stronger effect = lower value 1 | S. cerevisiae deletion strains, locus YOR061W, strain CKA2, stronger effect = lower value 1.01 | S. cerevisiae deletion strains, locus YOR069W, strain VPS5, stronger effect = lower value 1.01 | S. cerevisiae deletion strains, locus YOR070C, strain gyp1, stronger effect = lower value 0.991 | S. cerevisiae deletion strains, locus YOR080W, strain dia2, stronger effect = lower value 0.988 | S. cerevisiae deletion strains, locus YOR083W, strain WHI5, stronger effect = lower value 1.01 | S. cerevisiae deletion strains, locus YOR106W, strain vam3, stronger effect = lower value 1.02 | S. cerevisiae deletion strains, locus YOR136W, strain idh2, stronger effect = lower value 1.02 | S. cerevisiae deletion strains, locus YOR144C, strain elg1, stronger effect = lower value 1.03 | S. cerevisiae deletion strains, locus YOR184W, strain ser1, stronger effect = lower value 1.03 | S. cerevisiae deletion strains, locus YOR231W, strain MKK1, stronger effect = lower value 1.01 | S. cerevisiae deletion strains, locus YOR265W, strain rbl2, stronger effect = lower value 0.998 | S. cerevisiae deletion strains, locus YOR270C, strain vph1, stronger effect = lower value 1.02 | S. cerevisiae deletion strains, locus YOR290C, strain snf2, stronger effect = lower value 1.02 | S. cerevisiae deletion strains, locus YOR316C, strain cot1, stronger effect = lower value 1.01 | S. cerevisiae deletion strains, locus YPL051W, strain arl3, stronger effect = lower value 0.999 | S. cerevisiae deletion strains, locus YPL055C, strain LGE1, stronger effect = lower value 1.03 | S. cerevisiae deletion strains, locus YPL078C, strain atp4, stronger effect = lower value 1 | S. cerevisiae deletion strains, locus YPL106C, strain sse1, stronger effect = lower value 0.973 | S. cerevisiae deletion strains, locus YPL240C, strain hsp82, stronger effect = lower value 1 | S. cerevisiae deletion strains, locus YPL241C, strain CIN2, stronger effect = lower value 1.01 | S. cerevisiae deletion strains, locus YPL256C, strain CLN2, stronger effect = lower value 1.04 | S. cerevisiae deletion strains, locus YPR119W, strain clb2, stronger effect = lower value 1.02 | S. cerevisiae deletion strains, locus YPR141C, strain kar3, stronger effect = lower value 1.03 | S. cerevisiae deletion strains, locus YPR163C, strain tif3, stronger effect = lower value 1.02 | S. cerevisiae deletion strains, locus YPR167C, strain met16, stronger effect = lower value 1.02 | S. cerevisiae deletion strains, strain wtn01, stronger effect = lower value 1.02 | S. cerevisiae strains, strain wild type, stronger effect = lower value 1.01
